Laboratory results taken from PubChem BioAssay (NCATS).
Several values for one entry are separate records, joined by “and”; a condition that tells them apart may be missing. Equal values may be shown once. Records with an inconclusive call do not appear. A structure can be active in one record and inactive in another. Activity calls are given as the source filed them. Calls come from the whole dose curve; as a rule, active = well fitted curve in the direction sought with a large enough effect; inconclusive = small, poorly fitted or top-dose-only effect, or another doubt; inactive = no such curve, though single readings can be large; an effect the other way counts as inactive or inconclusive.

Tests used:
[1] = biological target: Rap guanine nucleotide exchange factor 3 (Homo sapiens) (UniProt O95398); test: Confirmatory qHTS for agonist of cAMP-regulated guanine nucleotide exchange factor 3 (EPAC1) (AID 1645881);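 note: EPAC1 catalysed release of BODIPY-GDP from Rap1B seen as fluorescence loss; 100% = effect of cAMP agonist control; nearly all actives have a fitted effect of over 75% in size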
[2] = biological target: Rap guanine nucleotide exchange factor 4 (Homo sapiens) (UniProt Q8WZA2); test: Confirmatory qHTS for agonist of cAMP-regulated guanine nucleotide exchange factor 4 (EPAC2) (AID 1645884);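 note: nucleotide exchange releases bodipy-GDP from Rap1 and this lowers its fluorescence; % is set by controls: 0 for no effect and ±100 for the full control effect; nearly all actives have a fitted effect of over 65% in size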
[3] = biological target: Rap guanine nucleotide exchange factor 4 (Homo sapiens) (UniProt Q8WZA2); test: Confirmatory qHTS for antagonist of cAMP-regulated guanine nucleotide exchange factor 4 (EPAC2) (AID 1645885); note: nearly all actives have a fitted effect of over 25% in size; note: potency is the fitted concentration of half-maximal effect; for activity change, negative = inhibition: % is set by controls: 0 for no effect and ±100 for the full control effect
[4] = biological target: Rap guanine nucleotide exchange factor 3 (Homo sapiens) (UniProt O95398); test: Counterscreen qHTS for antagonist of cAMP-regulated guanine nucleotide exchange factor 3 (EPAC1) (AID 1645888);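 note: fluorescence loss as bound BODIPY-GDP is released from Rap1B; % of control where 0% means no effect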
In short: (§1)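 Measured: fluorescence of BODIPY-GDP bound to Rap1B, which falls as exchange proceeds. Conditions include 50 uM competing GDP, 5 and 30 min reads, and a later cAMP challenge for antagonist detection.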

[5] = biological target: Rap guanine nucleotide exchange factor 3 (Homo sapiens) (UniProt O95398); test: Counterscreen qHTS for agonist of cAMP-regulated guanine nucleotide exchange factor 3 (EPAC1) (AID 1645889); note: % of control where 0% means no effect; nearly all actives have a fitted effect of over 40% in size
In short: as §1

[6] = qHTS for Inhibitors of Plasmodium falciparum (DD2) proliferation (AID 504314);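 note: parasite DNA measured by SYBR Green fluorescence after red cell lysis; plate controls were DMSO vehicle for no effect and artemisinin wells for full effect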
In short: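 Normalization used 0.29 uM artemisinin as full inhibition and DMSO as baseline. Parasitized erythrocytes were exposed to compounds for 72 h (37C, 5% CO2), then lysed with saponin/Triton buffer containing SYBR Green I.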

[7] = qHTS for Inhibitors of Plasmodium falciparum (GB4) proliferation (AID 504315);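 note: 0% = DMSO vehicle and -100% = 0.29 µM artemisinin control; nearly all actives have a fitted effect of over 50% in size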
In short: (§2)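 Parasite growth measured as SYBR Green DNA fluorescence (ex 485, em 535 nm) after overnight lysis following 72 h culture at 37 °C, 0.3% parasitemia, 2.5% hematocrit. Values normalized against DMSO and 0.29 uM artemisinin controls, with plate-stack correction.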

[8] = qHTS for Inhibitors of Plasmodium falciparum (7G8) proliferation (AID 504316);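 note: series mostly up to about 6.7 µM; 0% = DMSO vehicle and -100% = 0.29 µM artemisinin full kill; nearly all actives have a fitted effect of over 65% in size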
In short: as §2

[9] = qHTS for Inhibitors of Plasmodium falciparum (HB3) proliferation (AID 504318);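 note: 0% = DMSO vehicle and -100% = artemisinin control; nearly all actives have a fitted effect of over 60% in size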
In short: as §2

[10] = qHTS for Inhibitors of Plasmodium falciparum (CP250) proliferation (AID 504320);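 note: plate controls were DMSO vehicle for no effect and 0.29 µM artemisinin control for full effect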
In short: as §2

[11] = biological target: Tumor susceptibility gene 101 protein (Homo sapiens) (UniProt Q99816); test: qHTS Assay for Iinhibitors of HIV-1 Budding by Blocking the Interaction of PTAP/TSG101: Hit Validation (AID 651600); note: % is set by controls: 0 for no effect and ±100 for the full control effect; nearly all actives have a fitted effect of over 70% in size
In short: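 Measuring PTAP–Tsg101 interaction by FP: protein at 10 uM and fluorescent peptide at 50 nM (final), buffer 10 mM HEPES pH 7.5 with 0.15 M NaCl, 3 mM EDTA, 0.1 mM TCEP, 0.01% Tween 20; 20 min incubation, r.t.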

Rap guanine nucleotide exchange factor 3 (Homo sapiens), sequence (O95398 whole entry, looked up): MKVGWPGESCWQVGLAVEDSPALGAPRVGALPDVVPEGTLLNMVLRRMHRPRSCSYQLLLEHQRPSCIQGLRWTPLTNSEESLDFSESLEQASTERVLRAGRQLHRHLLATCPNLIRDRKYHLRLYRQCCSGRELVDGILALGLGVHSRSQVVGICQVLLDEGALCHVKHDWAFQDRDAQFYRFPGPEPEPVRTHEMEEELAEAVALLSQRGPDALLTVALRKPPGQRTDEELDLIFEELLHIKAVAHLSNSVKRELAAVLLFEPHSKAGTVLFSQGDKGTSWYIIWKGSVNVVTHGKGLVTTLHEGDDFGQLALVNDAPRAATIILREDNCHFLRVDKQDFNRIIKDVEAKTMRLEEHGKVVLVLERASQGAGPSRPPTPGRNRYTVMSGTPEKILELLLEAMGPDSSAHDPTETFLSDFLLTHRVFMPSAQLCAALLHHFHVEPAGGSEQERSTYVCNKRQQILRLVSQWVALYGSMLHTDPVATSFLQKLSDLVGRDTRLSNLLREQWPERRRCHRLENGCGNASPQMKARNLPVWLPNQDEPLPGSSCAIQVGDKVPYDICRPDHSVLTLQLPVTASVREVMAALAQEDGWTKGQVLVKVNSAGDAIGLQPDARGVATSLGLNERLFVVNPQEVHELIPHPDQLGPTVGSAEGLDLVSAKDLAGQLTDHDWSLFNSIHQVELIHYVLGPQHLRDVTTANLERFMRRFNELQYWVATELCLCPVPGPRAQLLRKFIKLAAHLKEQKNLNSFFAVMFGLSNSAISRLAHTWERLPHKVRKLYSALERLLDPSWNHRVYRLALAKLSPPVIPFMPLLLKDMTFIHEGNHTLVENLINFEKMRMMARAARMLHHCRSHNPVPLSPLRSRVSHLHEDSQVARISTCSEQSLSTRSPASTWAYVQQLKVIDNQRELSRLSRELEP
Rap guanine nucleotide exchange factor 4 (Homo sapiens), sequence (Q8WZA2 whole entry, looked up): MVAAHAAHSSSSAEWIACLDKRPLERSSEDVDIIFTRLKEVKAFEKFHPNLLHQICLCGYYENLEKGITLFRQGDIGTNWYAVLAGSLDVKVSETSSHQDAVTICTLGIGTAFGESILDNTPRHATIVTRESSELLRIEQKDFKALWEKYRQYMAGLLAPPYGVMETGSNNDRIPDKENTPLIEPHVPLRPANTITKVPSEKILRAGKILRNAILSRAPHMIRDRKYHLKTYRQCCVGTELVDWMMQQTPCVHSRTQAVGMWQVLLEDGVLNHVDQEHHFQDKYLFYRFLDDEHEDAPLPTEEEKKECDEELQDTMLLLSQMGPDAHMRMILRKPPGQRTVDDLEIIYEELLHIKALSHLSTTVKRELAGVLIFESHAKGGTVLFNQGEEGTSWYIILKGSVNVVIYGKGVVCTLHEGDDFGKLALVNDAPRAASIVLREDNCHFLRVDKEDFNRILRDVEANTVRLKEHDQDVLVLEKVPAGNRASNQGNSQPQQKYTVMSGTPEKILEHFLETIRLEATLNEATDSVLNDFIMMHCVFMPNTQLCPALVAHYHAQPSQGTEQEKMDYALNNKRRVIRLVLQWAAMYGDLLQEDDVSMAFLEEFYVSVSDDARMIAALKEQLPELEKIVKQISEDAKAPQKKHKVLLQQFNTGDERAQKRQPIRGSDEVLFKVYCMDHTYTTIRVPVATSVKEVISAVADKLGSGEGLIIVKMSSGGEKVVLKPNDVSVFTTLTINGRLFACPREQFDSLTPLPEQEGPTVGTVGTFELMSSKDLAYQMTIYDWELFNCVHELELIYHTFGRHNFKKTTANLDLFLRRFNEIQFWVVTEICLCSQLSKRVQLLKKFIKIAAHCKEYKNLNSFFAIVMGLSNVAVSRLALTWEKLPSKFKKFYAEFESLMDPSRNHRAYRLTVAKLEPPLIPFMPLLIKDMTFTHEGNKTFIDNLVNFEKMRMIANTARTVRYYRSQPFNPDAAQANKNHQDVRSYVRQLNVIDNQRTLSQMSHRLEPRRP
Tumor susceptibility gene 101 protein (Homo sapiens), sequence (Q99816 whole entry, looked up): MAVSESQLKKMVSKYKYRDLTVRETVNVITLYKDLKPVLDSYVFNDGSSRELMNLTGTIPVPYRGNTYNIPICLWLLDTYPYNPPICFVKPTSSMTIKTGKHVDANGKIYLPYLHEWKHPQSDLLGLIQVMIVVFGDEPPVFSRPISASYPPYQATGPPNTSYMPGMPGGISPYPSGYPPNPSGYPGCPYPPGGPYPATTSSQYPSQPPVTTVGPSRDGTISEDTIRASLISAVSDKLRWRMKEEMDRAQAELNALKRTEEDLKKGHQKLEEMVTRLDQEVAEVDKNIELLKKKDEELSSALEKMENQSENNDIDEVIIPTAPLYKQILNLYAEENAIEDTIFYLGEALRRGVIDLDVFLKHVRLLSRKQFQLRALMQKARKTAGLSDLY

COc1ccc(C2=NN(c3ccccc3)C(c3cn(CCC(=O)O)nc3-c3ccccc3)C2)cc1 (stereo not given)
inactive: Potency [1] | Potency [2] | Potency [3] | Potency [4] | Potency [5]

Cc1ccc(S(=O)(=O)Nc2ccc(S(=O)(=O)Nc3nccs3)cc2)cc1C
inactive: Potency [1] | Potency [2] | Potency [3] | Potency [4] | Potency [5]

C[C@@H]1ON(C)[C@H]2C[C@H]3c4[nH]c5ccc(-c6ccc7c(c6)OCO7)cc5c4CCN3C(=O)[C@@H]12
inactive: Potency [1] | activation [2] 1.59% [at 17.1 µM, percent relative to cAMP agonist control] | Potency [3] | activity change, negative = inhibition [4] -7.04% [at 30.8 µM] | activation [5] 32% [at 30.8 µM]

CCCCn1c(N)c(N(CCC(C)C)C(=O)c2ccc(COc3ccccc3)o2)c(=O)[nH]c1=O
inactive: Potency [1] | activation [2] 1.71% [at 17.1 µM, percent relative to cAMP agonist control] | Potency [3] | activity change, negative = inhibition [4] 1.42% [at 30.8 µM] | activation [5] 7.33% [at 30.8 µM]

CCCCC(CC)COC1(c2ccccc2)OC(=O)c2ccccc21 (stereo not given)
inactive: Potency [1] | Potency [2] | Potency [3] | Potency [4] | Potency [5]

CCC(=O)N(CCC1(c2ccccc2OC)CCOC(C(C)C)C1)Cc1ccco1 (stereo not given)
inactive: Potency [1] | activation [2] -0.808% [at 17.1 µM, percent relative to cAMP agonist control] | Potency [3] | activity change, negative = inhibition [4] -14.7% [at 30.8 µM] | activation [5] 10.9% [at 30.8 µM]

NS(=O)(=O)c1ccc(NC(=O)c2cccc(N3C(=O)c4ccccc4C3=O)c2)cc1
inactive: Potency [1] | activation [2] 3.4% [at 17.1 µM, percent relative to cAMP agonist control] | Potency [3] | activity change, negative = inhibition [4] 2.18% [at 30.8 µM] | activation [5] 23.3% [at 30.8 µM]

O=C1CC(c2c(F)cccc2Cl)c2c(ccc3ccccc23)N1 (stereo not given)
inactive: Potency [1] | Potency [2] | Potency [3] | Potency [4] | Potency [5]

CC1(C(=O)NS(=O)(=O)c2ccc(Cl)cc2)CCN1C(=O)C1(c2ccccc2)CCCC1 (stereo not given)
inactive: Potency [1] | Potency [2] | Potency [3] | Potency [4] | Potency [5]

O=C(NCC(c1ccco1)N1CCCCC1)c1cccc(NS(=O)(=O)c2ccc(Br)cc2)c1 (stereo not given)
inactive: Potency [1] | activation [2] -6.31% [at 17.1 µM, percent relative to cAMP agonist control] | Potency [3] | activity change, negative = inhibition [4] -11.8% [at 30.8 µM] | activation [5] 29.4% [at 30.8 µM]

Cc1cc2ccccc2n1CCNC(=O)C1CCCCC1
inactive: Potency [1] | Potency [2] | Potency [4] | Potency [5]
active: Potency [3] 95.3 µM

O=C1NC[C@H](Cc2ccc(O)cc2)N(C[C@@H]2CCCN2C[C@H](Cc2ccc(O)cc2)N2C[C@H](Cc3ccccc3)N(CC3CCCCC3)C(=O)C2=O)C1=O
inactive: Potency [1] | activation [2] -4.51% [at 17.1 µM, percent relative to cAMP agonist control] | Potency [3] | activity change, negative = inhibition [4] -13.5% [at 30.8 µM] | activation [5] 17.8% [at 30.8 µM]

C=CCn1c(=NC(=O)c2sc3ccccc3c2Cl)sc2cc(S(N)(=O)=O)ccc21
inactive: Potency [1] | Potency [2] | Potency [3] | Potency [4] | Potency [5]

COc1ccc(/C=C2\Sc3ccc(C(=O)N4CCN(Cc5ccccc5)CC4)cc3N(C)C2=O)cc1OC
inactive: Potency [1] | Potency [2] | Potency [3] | Potency [4] | Potency [5]

OC(c1ccc(F)c(F)c1)c1nc(-c2csc3ccccc23)cs1 (stereo not given)
inactive: Potency [1] | activation [2] 3.04% [at 17.1 µM, percent relative to cAMP agonist control] | Potency [3] | activity change, negative = inhibition [4] -0.286% [at 30.8 µM] | activation [5] 2.58% [at 30.8 µM]

Oc1cccc(-c2nc3ncccn3c2Nc2cccc(C(F)(F)F)c2)c1
inactive: Potency [1] | Potency [2] | Potency [3] | Potency [4] | Potency [5]

CC(Oc1ccc(Cl)cc1)C(=O)Nc1sccc1C(N)=O (stereo not given)
inactive: Potency [1] | activation [2] 0.0366% [at 17.1 µM, percent relative to cAMP agonist control] | Potency [3] | activity change, negative = inhibition [4] -14.6% [at 30.8 µM] | activation [5] 24.1% [at 30.8 µM]

COc1ccc(C2CC(=O)C3=C(C2)NC(C)=C(C#N)C3c2ccc(N(C)C)cc2)cc1 (stereo not given)
inactive: Potency [1] | activation [2] 6.82% [at 17.1 µM, percent relative to cAMP agonist control] | Potency [3] | activity change, negative = inhibition [4] 0.0712% [at 30.8 µM] | activation [5] 20% [at 30.8 µM]

CCOC(=O)C1=C(C)NC(C)=C(C(=O)OCC)C1c1ccc([N+](=O)[O-])s1
inactive and 42.6 µM (active): Potency [3]
inactive: Potency [1] | Potency [2] | Potency [4] | Potency [5]

COc1cc(/C=C2\SC(=O)N(CC(=O)Nc3ccc(C)cc3)C2=O)cc(Cl)c1OCC(=O)O
inactive: Potency [1] | Potency [2] | Potency [3] | Potency [4] | Potency [5]

COCCNc1nc(Oc2ccccc2)c2sccc2n1
inactive: Potency [1] | Potency [2] | Potency [3] | Potency [4] | Potency [5]

Cc1ccc(CSC2=NCCN2S(=O)(=O)c2ccc(F)cc2)cc1
inactive: Potency [1] | activation [2] 1.66% [at 17.1 µM, percent relative to cAMP agonist control] | Potency [3] | activity change, negative = inhibition [4] -7.41% [at 30.8 µM] | activation [5] 4.55% [at 30.8 µM]

COC(=O)c1ccccc1NC(=O)Cn1nc(C(F)(F)F)c2c1CCCC2
inactive: Potency [1] | Potency [2] | outcome [3] inactive [at 12.7 µM] | Potency [4] | Potency [5]

Cc1ccc(F)c(S(=O)(=O)NC(=O)C2(C)CCN2C(=O)C2(c3ccc(Cl)cc3)CCC2)c1 (stereo not given)
inactive: Potency [1] | Potency [2] | Potency [3] | Potency [4] | Potency [5]

O=[N+]([O-])c1cc2oc3c(c2c(C=NCc2ccncc2)c1O)CCCC3
inactive: Potency [1] | activation [2] 1.74% [at 17.1 µM, percent relative to cAMP agonist control] | Potency [3] | activity change, negative = inhibition [4] -19.5% [at 30.8 µM] | activation [5] 15.1% [at 30.8 µM]

CC(Oc1ccc(Cl)cc1Cl)C(=O)NC1=NN(c2ccccc2)C(=O)C1 (stereo not given)
inactive: Potency [1] | Potency [2] | Potency [3] | Potency [4] | Potency [5]

CC(C)(C)NC(=O)C(c1ccc(C#N)cc1)n1c(=O)c(-c2ccco2)nc2ccccc21 (stereo not given)
inactive: Potency [1] | Potency [2] | Potency [3] | Potency [4] | Potency [5]

N#C/C(=C\c1ccc(OCc2ccc(C(=O)O)cc2)cc1)C(=O)N1CCOCC1
active: Potency [3] 21.3 µM
inactive: Potency [1] | Potency [2] | Potency [4] | Potency [5]

O=C(Cc1ccc(Cl)cc1)N/N=C/c1ccc(O)c(O)c1
inactive: Potency [1] | Potency [2] | Potency [3] | Potency [4] | Potency [5]

Cc1c(C(=O)OCC(C)C)[nH]c2c1C(=O)CC(c1ccco1)C2 (stereo not given)
inactive: Potency [1] | Potency [2] | Potency [3] | Potency [4] | Potency [5]

COc1ccc(N=C2SC(C(=O)Nc3ccc(C(=O)O)cc3)CC(=O)N2Cc2cccs2)cc1 (stereo not given)
inactive: Potency [1] | activation [2] -0.227% [at 17.1 µM, percent relative to cAMP agonist control] | Potency [3] | activity change, negative = inhibition [4] -2.18% [at 30.8 µM] | activation [5] 7.24% [at 30.8 µM]

COc1cccc(C(=O)/C=C/c2ccc(OCC#N)c(OC)c2)c1
inactive: Potency [1] | activation [2] 0% [at 17.1 µM, percent relative to cAMP agonist control] | Potency [3] | activation [5] 12.6% [at 30.8 µM]

CCC1(c2ccccc2)SCC(c2ccccc2)=NC1=O (stereo not given)
inactive: Potency [1] | Potency [2] | Potency [3] | Potency [4] | Potency [5]

COC(=O)C1=C(C)N(Cc2ccccc2)C(=O)N[C@H]1c1cccc(C(F)(F)F)c1
inactive: outcome [6] | outcome [7] | outcome [8] | outcome [9] | outcome [10] | Potency [1] | activation [2] 7.76% [at 17.1 µM, percent relative to cAMP agonist control] | Potency [3] | activity change, negative = inhibition [4] -21.1% [at 30.8 µM] | activation [5] 10.2% [at 30.8 µM]

O=C(Nc1ccc(Cl)cc1)Nc1ccccc1NS(=O)(=O)c1cccs1
inactive: Potency [1] | activation [2] 7.96% [at 17.1 µM, percent relative to cAMP agonist control] | Potency [3] | activation [5] 27.1% [at 30.8 µM]

COC(=O)c1cc2c(N)c(C(=O)c3ccc(Cl)cc3)sc2nc1C(OC)OC
inactive: Potency [11] | Potency [1] | activation [2] 5.58% [at 17.1 µM, percent relative to cAMP agonist control] | Potency [3] | activity change, negative = inhibition [4] -4.3% [at 30.8 µM] | activation [5] 42.3% [at 30.8 µM]

CC1(OC(=O)C2CCCC2)C(=O)C=C2C=C(c3ccsc3)N(Cc3ccco3)C=C2C1=O (stereo not given)
inactive: outcome [7] | outcome [10] | Potency [1] | Potency [2] | Potency [3] | Potency [4]

O=C(NCC(c1ccco1)N1CCCC1)c1ccccc1Sc1ccc(C(F)(F)F)cc1[N+](=O)[O-] (stereo not given)
inactive: Potency [1] | Potency [2] | Potency [3] | Potency [4] | Potency [5]
